Source: PubChem BioAssay (Columbia University Molecular Screening Center)
Compounds with a hit are over-represented: about 1.6% of the library has one in this group of screens.
NFkB transloc pot – enhances IL-1B driven NFkB nuclear translocation; HUVEC IL-1B NFkB p65 nuclear translocation imaging; activation, % at 2 µM; actives 0.3% (n = 94,000);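 active = activation above 40%, about the mean plus 3 SD, also judged a hit on visual image review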;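 also: percent activation is computed from the nuclear over cytoplasmic p65 intensity ratio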
VCAM1 TNFa inh – reduces TNF alpha induced VCAM1 expression in HUVEC. inhibition, % at 2 µM. actives 0.48% (n = 95,000). HUVEC TNFa-induced VCAM-1 immunofluorescence, high-content imaging;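 active = inhibition above the batch mean plus 3 SD, with images confirmed as a hit by eye, cut at about 37% in these data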;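 also: 0% = TNF-stimulated DMSO wells and 100% = unstimulated control wells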
F-actin modifier – modifiers of cytoskeleton assembly; HUVEC TNFa F-actin phalloidin imaging, high content; inhibition, % at 2 µM; actives 0.18% (n = 91,000); AID 836;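 active = inhibition above the batch mean plus 3 SD and confirmed as a hit by visual image inspection, cut at about 30% in these data, passing the limit was not always enough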
HUVEC tox TNFa – HUVEC cytotoxicity counter-screen, TNF alpha stimulated. AID 848. HUVEC TNFalpha-stimulated, Hoechst cell count, imaging. actives 0.17% (n = 93,000). cell count reduction, % at 2 µM;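 active = cell count reduction exceeding the screen mean by over 5 SD, scaled to untreated wells per plate, cut at about 78% in these data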;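 also: cells counted after 24 h of TNF alpha exposure following the 1 h pretreatment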
NFkB transloc inh – blocks IL-1B driven NFkB nuclear translocation in HUVEC cells; HUVEC IL-1B NFkB p65 nuclear translocation imaging; inhibition, % at 2 µM; actives 0.43% (n = 94,000);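 active = inhibition above about 30% together with a positive call from visual inspection of the well image, limit read from the data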;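 also: nuclear over cytoplasmic p65 intensity ratio measured by imaging; 0% = IL-1B stimulated DMSO wells and 100% = unstimulated DMSO wells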
HUVEC tox IL1B – toxic to HUVEC cells under IL-1B stimulation; AID 845; HUVEC cell count loss, Hoechst imaging, IL-1B stimulated; cell count reduction, % at 2 µM; actives 0.41% (n = 94,000);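 active = cell count reduction more than 3 SD above the screen-wide mean, cut at about 70% in these data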;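 also: normalized per plate to untreated control cells as the no-loss baseline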
The depositor's hits bear a star.

For O=S(=O)(Nc1ccc2c3c(cccc13)CC2)c1ccc(F)cc1 the results were NFkB transloc pot 10.4, VCAM1 TNFa inh -3.1, F-actin modifier -19.8, HUVEC tox TNFa 9.6, NFkB transloc inh -10.4 and HUVEC tox IL1B 26.3.
`COC(=O)CSc1nnc(CNC(=O)c2ccccc2OC)n1C` gave NFkB transloc pot -4.5, VCAM1 TNFa inh 2.1, F-actin modifier -23.7, HUVEC tox TNFa 51.3, NFkB transloc inh 4.5 and HUVEC tox IL1B -6.0.
Screening O=C(OCC1COc2ccccc2O1)c1c(F)cccc1F (stereo not drawn) returned NFkB transloc pot 32.5, VCAM1 TNFa inh 13.0, F-actin modifier -6.3, HUVEC tox TNFa -22.1, NFkB transloc inh -32.5 and HUVEC tox IL1B -1.9.
COc1cccc(OC)c1C(=O)N1CCN(S(=O)(=O)c2ccc(C)cc2)CC1 was read as NFkB transloc pot -32.3, VCAM1 TNFa inh 12.4, F-actin modifier 2.5, HUVEC tox TNFa -12.9, NFkB transloc inh 32.3* and HUVEC tox IL1B 8.8.
Screening O=C(CN1CCSCC1)N1CCc2[nH]c3ccc(Br)cc3c2C1 returned NFkB transloc pot 3.2, VCAM1 TNFa inh 61.4*, F-actin modifier -17.5, HUVEC tox TNFa 4.2, NFkB transloc inh -3.3 and HUVEC tox IL1B 18.5.
Screening COc1cc(S(=O)(=O)NCCN2CCOCC2)c(OC)cc1Cl returned NFkB transloc pot 20.4, VCAM1 TNFa inh -1.1, F-actin modifier 1.6, HUVEC tox TNFa -14.6, NFkB transloc inh -20.4 and HUVEC tox IL1B -8.5.
COc1ccc2c(c1)nc(SCC(=O)c1cccs1)n2C was read as NFkB transloc pot 4.1, VCAM1 TNFa inh -4.1, F-actin modifier 1.9, HUVEC tox TNFa -0.6, NFkB transloc inh -4.1 and HUVEC tox IL1B -30.3.
`CCOC(=O)N1CCC(NC(=O)c2cc(C(=O)NC3CCCC3)ccc2CO)CC1` gave NFkB transloc pot -60.7, VCAM1 TNFa inh 5.2, F-actin modifier 1.6, HUVEC tox TNFa -2.3, NFkB transloc inh 60.7* and HUVEC tox IL1B 40.0.
For O=C(/C=C/c1ccco1)NC(=S)NNC(=O)c1ccco1 the results were NFkB transloc pot 0.3, VCAM1 TNFa inh 0.4, F-actin modifier -16.0, HUVEC tox TNFa -21.0, NFkB transloc inh -0.3 and HUVEC tox IL1B 3.8.
`O=C(O)c1cccc(NC(=S)NC(=O)C(c2ccccc2)c2ccccc2)c1` gave NFkB transloc pot -0.9, VCAM1 TNFa inh 32.2, F-actin modifier 4.7, HUVEC tox TNFa 12.8, NFkB transloc inh 0.9 and HUVEC tox IL1B -64.0.
Cc1ccc(N2CC(C(=O)Nc3ccc(N(C)C)cc3)CC2=O)cc1C (stereo not drawn) was read as NFkB transloc pot inconclusive, VCAM1 TNFa inh -21.8, F-actin modifier -4.5, HUVEC tox TNFa 0.0, NFkB transloc inh -76.7 and HUVEC tox IL1B -15.8.
`COC(=O)c1c(CSc2ccc(C)c(C)c2)noc1C(=O)NCc1ccc(OC)cc1` gave NFkB transloc pot -8.9, VCAM1 TNFa inh 8.6, F-actin modifier 22.4, HUVEC tox TNFa -16.3, NFkB transloc inh 8.9 and HUVEC tox IL1B -11.5.
`COc1ccc(CNC(=O)C(c2ccco2)N(Cc2cccs2)C(=O)Cc2cccs2)cc1` (stereo not drawn) gave NFkB transloc pot 41.0*, VCAM1 TNFa inh 15.0, F-actin modifier 3.3, HUVEC tox TNFa -20.8, NFkB transloc inh -41.0 and HUVEC tox IL1B -4.8.
For O=C(NCNC(=O)c1ccccc1)c1ccccc1 the results were NFkB transloc pot 11.2, VCAM1 TNFa inh 11.1, F-actin modifier -1.7, HUVEC tox TNFa -11.1, NFkB transloc inh -11.2 and HUVEC tox IL1B 80.9*.
CCC(C)(C)NC(=O)c1ccc(S(=O)(=O)N(C)c2ccccc2OC)cc1 was read as NFkB transloc pot 26.9, VCAM1 TNFa inh -7.4, F-actin modifier -6.7, HUVEC tox TNFa 4.6, NFkB transloc inh -26.9 and HUVEC tox IL1B 0.0.
`CC(/C=N/NC(=O)c1cc(-c2ccc(Cl)cc2)nc2ccccc12)=C\c1ccco1` gave NFkB transloc pot -24.8, VCAM1 TNFa inh 80.3*, F-actin modifier -1.5, HUVEC tox TNFa 57.9, NFkB transloc inh 24.8 and HUVEC tox IL1B 57.4.
Screening Cc1cc(Cl)c(S(=O)(=O)N2CCN(c3ccc(F)cc3)CC2)cc1OCC(=O)NC1CCCCC1 returned NFkB transloc pot 33.9, VCAM1 TNFa inh 6.0, F-actin modifier -5.3, HUVEC tox TNFa -15.7, NFkB transloc inh -33.9 and HUVEC tox IL1B -3.5.
Screening O=C(NC1CC1)c1ccc(S(=O)(=O)NCC2CCCCC2)cc1 returned NFkB transloc pot 4.0, VCAM1 TNFa inh 50.7*, F-actin modifier 54.9*, HUVEC tox TNFa 52.6, NFkB transloc inh -4.0 and HUVEC tox IL1B -3.3.
`Cc1ccc2[nH]c3c(c2c1)CN(C(=O)CN1CCN(c2cccc(C)c2C)CC1)CC3` gave NFkB transloc pot 15.1, VCAM1 TNFa inh -8.1, F-actin modifier 0.1, HUVEC tox TNFa -3.1, NFkB transloc inh -15.1 and HUVEC tox IL1B -24.1.
CC(=O)c1c(C(C)=O)c(C)n(NC(=O)c2ccccc2O)c1C was read as NFkB transloc pot 2.0, VCAM1 TNFa inh -4.4, F-actin modifier 75.7*, HUVEC tox TNFa -16.2, NFkB transloc inh -2.0 and HUVEC tox IL1B -8.3.
For CCC1=NN=C(c2ccc(F)cc2)C(c2c[nH]c3ccccc23)N1O (stereo not drawn) the results were NFkB transloc pot 11.8, VCAM1 TNFa inh 21.7, F-actin modifier 1.5, HUVEC tox TNFa -24.8, NFkB transloc inh -11.8 and HUVEC tox IL1B -6.9.
For Cc1cc(C)c(S(=O)(=O)n2ccc(-c3ccc(OCCN(C)c4ccccn4)cc3)n2)c(C)c1 the results were NFkB transloc pot 2.0, VCAM1 TNFa inh 3.9, F-actin modifier -6.1, HUVEC tox TNFa -7.9, NFkB transloc inh -2.0 and HUVEC tox IL1B -49.8.
`O=C(CCC1CCCCC1)Nc1ccccc1O` gave NFkB transloc pot 0.1, VCAM1 TNFa inh -12.6, F-actin modifier -2.0, HUVEC tox TNFa -17.7, NFkB transloc inh -0.1 and HUVEC tox IL1B -13.7.
`CCOC(=O)c1cnn(-c2ccccc2)c1-n1cccc1C(=O)C(=O)Nc1ccc(OC)cc1` gave NFkB transloc pot 9.4, VCAM1 TNFa inh -13.7, F-actin modifier -6.2, HUVEC tox TNFa -26.2, NFkB transloc inh -9.4 and HUVEC tox IL1B 94.2*.
`CC(=O)Nc1ccc(C(=O)CSc2nnc(Cn3nnc4ccccc43)n2C)cc1` gave NFkB transloc pot -77.7, VCAM1 TNFa inh -8.4, F-actin modifier 15.1, HUVEC tox TNFa 9.9, NFkB transloc inh 77.7* and HUVEC tox IL1B -67.6.
`CCOC(=O)c1cnn(-c2nc(-c3ccc(C)cc3)cs2)c1C(F)(F)F` gave NFkB transloc pot -9.4, VCAM1 TNFa inh 96.3*, F-actin modifier -68.5, HUVEC tox TNFa 76.7, NFkB transloc inh 9.4 and HUVEC tox IL1B 10.5.
For COc1ccc(Cn2nnnc2C(c2cccs2)N2CCSCC2)cc1 (stereo not drawn) the results were NFkB transloc pot -3.2, VCAM1 TNFa inh 86.6*, F-actin modifier -103.0, HUVEC tox TNFa 88.2*, NFkB transloc inh 3.2 and HUVEC tox IL1B 6.0.
`N#CCc1nc2c3c4c(sc3ncn2n1)CCCC4` gave NFkB transloc pot 1.5, VCAM1 TNFa inh 60.4*, F-actin modifier -25.9, HUVEC tox TNFa 27.2, NFkB transloc inh -1.5 and HUVEC tox IL1B -20.0.
